This is part of a sample that, as a whole, favours compounds with a hit. Of some 83,000 tested, about 20% had one in any assay.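 Single-concentration screen, 48 h exposure, 96-well plates. Endpoint: percent growth. Below 10 = active.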 Calls of active or inactive are those of the source.
Tests used:
Assay in all cases: NCI-60 one-dose screen, 48 h (100 = growth as untreated, 0 = no growth, -100 = all killed)
Details in all cases: 10 µM unless noted
[1] = tested on: HCT-15 colon
[2] = tested on: HT29 colon
[3] = tested on: SNB-75 CNS
[4] = tested on: SNB-19 CNS
[5] = tested on: U251 CNS
[6] = tested on: PC-3 prostate
[7] = tested on: SK-MEL-5 melanoma
[8] = tested on: UACC-62 melanoma
[9] = tested on: LOX IMVI melanoma
[10] = tested on: SK-MEL-28 melanoma

Measured: growth

Cc1nn(-c2ccccc2)c(Oc2ccccn2)c1-c1nc2ccccc2s1
inactive: [1] 91.4% | [2] 92.6% | [3] 97% | [4] 100% | [5] 97.8% | [6] 91% | [7] 84.4% | [8] 91.4% | [9] 97.3% | [10] 106%

O=C(NNc1nccc(Nc2ccc(S(=O)(=O)Nc3ccncc3)cc2)n1)c1ccccc1
active: [9] -40.5%
inactive: [1] 107% | [2] 94.4% | [3] 99% | [4] 109% | [5] 99.6% | [6] 100% | [7] 102% | [8] 101% | [10] 106%

COc1ccc2cc(C(=O)c3coc4ccc(O)cc34)ccc2c1
inactive: [1] 103% | [2] 95.6% | [3] 101% | [4] 104% | [5] 103% | [6] 95.5% | [7] 99.5% | [8] 98.7% | [9] 97.4% | [10] 111%

O=C(Nc1cccc([N+](=O)[O-])c1)c1cc2ccccc2cc1O
active: [3] 6.46% | [5] 6.12% | [6] 0.633% | [7] -53.6%
inactive: [1] 12.8% | [2] 13.4% | [4] 25.8% | [8] 18.8% | [9] 10% | [10] 28.1%

CCCCOC(=O)OCc1cc(=O)c(O)co1
inactive: [1] 106% | [2] 101% | [3] 91.5% | [4] 99% | [5] 99.5% | [6] 99.6% | [7] 104% | [8] 99.4% | [9] 99.9% | [10] 107%

COc1ccc(C2=Nc3c/c(=C\c4c(O)[nH]c5ccc(Cl)cc45)ccc3=N2)cc1
inactive: [1] 22.5% | [3] 36.2% | [4] 65% | [5] 42% | [6] 37% | [7] 34.7% | [8] 48.1% | [10] 35.6%
active: [2] -13.9% | [9] 9.27%

C1=C(N2CCCC2)CCC1
inactive: [1] 104% | [2] 103% | [3] 93.2% | [4] 111% | [5] 99.4% | [6] 77.8% | [7] 95.5% | [8] 103% | [9] 97.4% | [10] 110%

O=C(Cn1c2c(c3ccccc31)CCCC2)Nc1ccc(-c2nc3ccccc3s2)cc1
inactive: [1] 101% | [2] 107% | [3] 106% | [4] 100% | [5] 96.9% | [6] 94.7% | [7] 93.6% | [8] 90.1% | [9] 79.9% | [10] 103%

O=S(=O)(NCCNc1cc(-c2c(-c3cccc(O)c3)nc3sccn23)ccn1)c1ccc(C(F)(F)F)cc1
active: [7] -2.62%
inactive: [1] 25.2% | [2] 32.6% | [3] 38.3% | [4] 54.8% | [5] 34.8% | [6] 31.4% | [8] 40.1% | [9] 37.8% | [10] 55.7%

CN(C)c1ccc(/C=C/C(=O)c2ccc(-n3cc(CN4CCN(c5cc6c(cc5F)c(=O)c(C(=O)O)cn6C5CC5)CC4)nn3)cc2)cc1
inactive: [1] 63.4% | [2] 28% | [3] 68.1% | [4] 31.6% | [5] 16.5% | [6] 57.4% | [7] 79% | [8] 55.8% | [9] 20.3% | [10] 68%

CC12CCC3c4ccccc4CCC3(CO1)C2 (stereo not given)
inactive: [1] 108% | [2] 100% | [3] 89.7% | [4] 114% | [5] 107% | [6] 88% | [7] 102% | [8] 105% | [9] 101% | [10] 99.9%

CC(C)c1ccc(COCc2cc(CN3CCCC3)c(O)c3ncccc23)cc1
inactive: [2] 30.5% | [3] 25.9% | [4] 17.3% | [6] 11.6% | [10] 27.3%
active: [1] -35.5% | [5] -13.2% | [7] 4.48% | [8] -9.84% | [9] -33%

CC(C)(C)n1cc(-c2ccnc(NCCNS(=O)(=O)c3cccc(F)c3)c2)c(-c2ccccc2)n1
inactive: [1] 62.5% | [2] 41.4% | [3] 85.2% | [4] 89.3% | [5] 67.5% | [6] 80.3% | [7] 72.3% | [8] 81.7% | [9] 85.1% | [10] 102%

COc1ccc(/C=C2\COc3ccc(O)c(O)c3C2=O)cc1
active: [1] -19.4% | [7] -1.8% | [8] 4.68% | [9] -63.9%
inactive: [2] 42.6% | [3] 44.4% | [4] 42% | [5] 12.8% | [6] 17.7% | [10] 57.4%

COc1ccc(/C=N/C2=C(C#N)C(c3cccc(Cl)c3)c3c(ccc4ccccc34)O2)cc1 (stereo not given)
active: [3] -30.1%
inactive: [1] 16.7% | [2] 10.3% | [4] 26.8% | [5] 25.6% | [6] 23.8% | [7] 31.3% | [8] 36.3% | [9] 26.7% | [10] 70.1%

COc1cnc2c(c1)C(=O)c1c-2n(CCCNCCO)c(=O)c2ccncc12
inactive: [1] 23.1% | [3] 12.1%
active: [2] 3.25% | [4] 7.52% | [5] 0.604% | [6] 6.97% | [7] -78.4% | [8] -49.1% | [9] -40.5% | [10] -13.1%

CN(C)Cc1ccc(NC(=O)c2cncc(C#Cc3cnc(N)c4ncccc34)c2)cc1F
inactive: [3] 123% | [4] 87.2% | [5] 74.8% | [6] 75.2% | [7] 77.3% | [8] 94.2%
active: [1] -55.7% | [2] 3.71% | [9] -65% | [10] -48.2%

CN1CCN(c2ccc(NC(=O)c3nc4ccc5[nH]ncc5c4c4c3CCCC4)cc2C(F)(F)F)CC1
active: [1] 2.8% | [9] -81.7%
inactive: [2] 20.5% | [3] 84.7% | [4] 81.6% | [5] 78% | [6] 65.4% | [7] 75.8% | [8] 89% | [10] 89.5%

O=c1c2cc(-c3ccccc3)sc2nc2sc(-c3ccccc3)nn12
inactive: [1] 103% | [2] 93.3% | [3] 113% | [4] 102% | [5] 92.1% | [6] 95.1% | [7] 100% | [8] 109% | [9] 107% | [10] 107%

O=C(O)CNC1=C(Cl)C(=O)c2ccccc2C1=O
inactive: [1] 100% | [2] 103% | [3] 86.5% | [4] 96.5% | [5] 91.1% | [6] 77.7% | [7] 112% | [8] 93.6% | [9] 84% | [10] 113%

CCCCCCNC(=O)Oc1ccc(/C(=C(/C)Cc2ccc(OC)cc2)c2ccc(OCCCN(C)C)cc2)cc1
inactive: [3] 65.9% | [4] 45.7% | [6] 24.3%
active: [1] -6.62% | [2] -55.9% | [5] -46.7% | [7] 6.74% | [8] -25.1% | [9] -60.5% | [10] -43.5%

Clc1ccc(CNc2c3ccccc3nc3ccccc23)cc1
inactive: [1] 23.3% | [2] 15% | [3] 68.4% | [4] 43.1% | [5] 46.2% | [6] 38.7% | [7] 61.2% | [8] 70.7% | [9] 23% | [10] 80.3%

O=CC1(C2(C=O)c3ccccc3-c3ccccc32)c2ccccc2-c2ccccc21
active: [1] -36.4% | [2] -53.9% | [3] -79.2% | [4] -83% | [5] -63% | [6] -64.5% | [7] -83.7% | [8] -61.5% | [9] -61% | [10] -38.2%

S=C(Nc1ccc(-c2nc(N3CCOCC3)c3cccn3n2)cc1)Nc1cccnc1
inactive: [1] 18.4% | [2] 22.8% | [3] 36.5% | [4] 32.2% | [5] 31.7% | [6] 16.4% | [7] 58.2% | [8] 25.4% | [9] 30.8% | [10] 45.9%

O=C(c1ccc(-c2nc(CSc3nc4ccccc4s3)no2)cc1)N1CCSCC1
inactive: [1] 68.5% | [2] 40.8% | [3] 91.9% | [4] 87.7% | [5] 61.6% | [6] 63.5% | [7] 24.6% | [8] 59.9% | [9] 55.2% | [10] 96.6%

O=C(/C=C/c1cccs1)c1ccc(Cl)nc1
inactive: [1] 100% | [2] 101% | [3] 95.2% | [4] 102% | [5] 99.9% | [6] 104% | [7] 104% | [8] 97.2% | [9] 102% | [10] 105%

Cn1cc(-c2nonc2-c2c[nH]c3ccc(Br)cc23)c2cc(Br)ccc21
active: [3] -11.2%
inactive: [1] 28.2% | [2] 20.6% | [4] 42.8% | [5] 42.9% | [6] 43.4% | [7] 70.3% | [8] 53.9% | [9] 24.8% | [10] 59.4%

From PubChem BioAssay (NCI)
